# Screening results from PubChem BioAssay.
# Most compounds without a hit are left out; they make up all but 3.4% or so of the library.
# TEAD-YAP block: TEAD-YAP interaction inhibition; HEK-TIYL cells, TEAD-Gal4/YAP UAS-luciferase luminescence; inhibition, % at 9.12 µM; actives 1.4% (n = 640,000); in the data active = inhibition above about 32%;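 also: 0% = median of test compound wells and 100% = reference inhibitor wells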
# FBW7 act: human FBW7 E3 ligase activation, primary screen; actives 0.13% (n = 650,000); AlphaScreen FBW7–phospho-cyclin E peptide binding, activator screen; normalized activity (activation), % at 26.1 µM; Q969H0; AID 1259310; in the data active = normalized activity above about 1.9%;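 also: purified mutant Fbw7 with reduced substrate affinity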
# GPR151 activ: human GPR151 activation; Q8TDV0; PathHunter beta-arrestin GPR151 cells, luminescence; activation, % at 11.2 µM; actives 1% (n = 650,000); in the data active = activation above about 4.9%;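 also: 0% = median of compound wells and 100% = cells with positive control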
# Target sequence (Q8TDV0 whole entry, looked up): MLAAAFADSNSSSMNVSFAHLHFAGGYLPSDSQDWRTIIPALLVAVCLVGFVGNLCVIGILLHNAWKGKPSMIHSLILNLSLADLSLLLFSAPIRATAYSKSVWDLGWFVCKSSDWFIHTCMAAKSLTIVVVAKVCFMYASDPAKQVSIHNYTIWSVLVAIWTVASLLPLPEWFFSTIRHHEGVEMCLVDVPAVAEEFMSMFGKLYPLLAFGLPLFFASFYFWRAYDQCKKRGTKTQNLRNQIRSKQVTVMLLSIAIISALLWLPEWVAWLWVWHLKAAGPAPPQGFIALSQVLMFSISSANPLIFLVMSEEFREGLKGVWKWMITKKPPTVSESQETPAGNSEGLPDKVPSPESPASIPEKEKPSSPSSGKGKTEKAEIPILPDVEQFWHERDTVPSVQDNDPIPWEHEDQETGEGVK
# MITF primary: inhibitors of human MITF; inhibition, % at 2.6 µM; AID 1259374; actives 0.91% (n = 650,000); AlphaScreen MITF homodimerization, bead proximity signal; O75030; in the data active = inhibition above about 50%;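 also: 0% = vehicle wells with protein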
# Numbers without * were called inactive; ! = a repeat was not active.
SMILES,TEAD-YAP block,FBW7 act,GPR151 activ,MITF primary
CCOc1ccc(/C=C2\SC(N3CCOCC3)=NC2=O)cc1,8,2.3*,0,8
COc1ccc(Cl)cc1C(=O)NCCCN1CCN(c2ccccc2)CC1,-3,0,3,6
COc1ccc(Br)cc1CN1CCN(C(=O)c2ccccc2)CC1,8,0,0,43
COc1cccc2c1NC(c1ccc(C(=O)O)cc1)C1CC=CC21 (stereo not drawn),11,-1,-2,71*
O=c1nc2s/c(=C\c3ccc(-c4ccccc4F)o3)c(=O)n2c2sc3c(c12)CCCC3,2,1,-1,17
c1cc(-c2ocnc2-c2ccc3cn[nH]c3c2)cc(Nc2ccc(N3CCOCC3)cc2)n1,58*,0,1,-4
Cc1ccc(NC2=NCC(=O)N2C2CCCC2)cc1,56*,0,-6,0
C=CCN1C(=O)C(O)=C(C(C)=O)C1c1ccc(OC)cc1OC (stereo not drawn),8,0,-1,14
O=c1oc2c(O)c(O)cc3c(=O)oc4c(O)c(O)cc1c4c23,-3,0,0,94*!
Cc1ccc(C(=O)NCCc2ccccc2)cc1,82*,0,-6,-7
Cc1ccc(-c2cncc(-c3cc(Nc4ncccn4)nc(C)n3)c2)cc1,1,0,-1,42
COc1cc(/C=C2\SC(N3CCCCC3)=NC2=O)ccc1O,50*,0,1,1
COC(=O)c1ccc(/C=C(\C(=O)C(=O)O)c2ccc3ccccc3n2)cc1,60*,0,-2,11
Cc1ccc2ncnc(NCCc3ccccc3)c2c1,50*,0,1,11
Cc1cc(C)n(/N=C/c2cc([N+](=O)[O-])ccc2Cl)c(=O)c1,5,1,0,17
Cc1ccc(C(=O)CNC(=O)c2ccccc2)cc1,65*,0,-8,4
CCOC(=O)c1[nH]c(C)c(C(=O)OCC(=O)Nc2sccc2C(N)=O)c1C,32*,0,2,-6
Cc1ccnn1CCC(=O)N1CCCC(c2ccnc3nc(C(F)(F)F)nn23)C1 (stereo not drawn),5,0,-1,-14
Cc1ccc(-n2nc3c(c2NC(=O)c2cc([N+](=O)[O-])ccc2Cl)CS(=O)(=O)C3)c(C)c1,70*,0,-1,6
c1csc(-c2nc(NC3CC3)c3ncn(-c4ccsc4)c3n2)c1,34*,0,-2,10
CN(C)CC(=O)Nc1cccc(CN(C(=O)c2nc3ccc(-c4cn[nH]c4)cc3s2)C2CC2)c1,0,-1,0,-4
O=C1NC(=S)N(c2ccc(Cl)cc2)C(=O)/C1=C\c1ccoc1,10,0,-2,34
c1cn(-c2ccc(Nc3nc(NCCN4CCOCC4)c4ncn(-c5ccsc5)c4n3)cc2)cn1,46*,0,1,-5
COC(=O)c1sc(SC)nc1Nc1ccnc(Nc2cc(OC)ccc2OC)c1,48*,0,5,9
N#CC1=C(N)N(c2ccc([N+](=O)[O-])cc2)C2=C(C(=O)CCC2)C1c1cccs1 (stereo not drawn),-3,0,2,2
SMILES,TEAD-YAP block,FBW7 act,GPR151 activ,MITF primary
COc1cccc(OCC(=O)Nc2nccs2)c1,37*,0,-5,0
COc1ccc(NCc2ccc(O)c3ncccc23)cc1,-9,-2,0,73*
Cc1cnc(-c2c(C)noc2C)nc1NCCc1ccc(O)cc1,-4,0,0,-6
CCN(CC)CC(O)CN1CCN(c2ccc(OC)cc2)CC1 (stereo not drawn),2,0,-1,55*
Cc1cccc(OCC(=O)Nc2nccs2)c1,54*,0,-6,-11
CC(=O)Nc1cc(-c2nc3ccccc3s2)ccc1C,-34,0,0,-4
COc1cncc(-c2cncc(-c3ccccc3N(C)C)n2)c1,36*,0,1,-1
CCOC(=O)C1CCCN(CCC(=O)Nc2ccc3c(c2)OCO3)C1 (stereo not drawn),2,0,-1,16
CCCCC(CC)C(=O)Nc1ncc([N+](=O)[O-])s1 (stereo not drawn),44*,0,0,10
Cc1sc2nc(C3CCCN(C(=O)C(C)(C)C)C3)[nH]c(=O)c2c1C (stereo not drawn),92*,0,0,0
O=C(O)c1cccc2c1NC(c1ccccc1[N+](=O)[O-])C1CC=CC21 (stereo not drawn),0,0,0,67*
Cc1cc(NC(=O)Cn2cc([N+](=O)[O-])cn2)n(-c2ccccc2)n1,-13,0,3,-3
Cc1cc(OCC(O)CNC2CCCC2)ccc1C(C)C (stereo not drawn),12,0,0,13
COc1cc(CNC(=O)Cn2nc(C(F)(F)F)c(Br)c2C)cc(OC)c1,3,0,0,20
CN(C)c1ccc2c(c1)OC(N)=C(C#N)C2c1cccc(C(F)(F)F)c1 (stereo not drawn),57*,0,0,-1
CC(C)CCNC(=O)CN(C(=O)c1snc(C(N)=O)c1N)c1ccc(F)cc1,-7,0,0,5
COc1ccc(C(=O)Nc2cc(C)c(C)s2)cc1,34*,0,-6,-9
Cc1cc(C(=O)Nc2ccc3c(c2)OCO3)on1,-27,0,0,-7
CS(=O)(=O)Nc1ccc(-c2ccnc(Nc3cccc(S(N)(=O)=O)c3)n2)cc1,2,0,0,6
COCC(=O)N1CCCc2ccc(NS(=O)(=O)c3ccc(C)c(C)c3)cc21,15,0,0,17
Cc1cccc(NC(=O)C(=O)NCCO)c1C,4,0,-1,8
CC(=O)/C=C/n1c(=S)oc2ccccc21,57*,0,-1,7
Nc1ccc2oc(-c3ccc(F)cc3Cl)nc2c1,37*,0,-5,-2
COC(=O)c1c(OCc2ccccn2)cc(=O)n2c1CCN(C(=O)c1ccccc1C)CC2,-1,0,-1,-15
COc1cccc(-c2cnc(NCc3cccc(Cl)c3)n2C)c1,41*,0,-1,24
SMILES,TEAD-YAP block,FBW7 act,GPR151 activ,MITF primary
c1ccc(-n2cnc3c(Nc4ccc(N5CCOCC5)cc4)nc(-c4ccc(N5CCOCC5)nc4)nc32)cc1,2,0,0,3
Cc1ccc(C(=O)OCC(=O)NC2CCCCC2C)cc1NC(=O)c1ccco1 (stereo not drawn),4,0,0,-3
Cc1cc(Oc2coc3cc(OCC(=O)OCC(C)C)ccc3c2=O)cc(C)c1Cl,1,0,0,-11
CCOc1ccc(C(=O)CSCCC(=O)O)cc1,35*,0,0,7
O=C(N/N=C/c1ccco1)c1cc(O)c(O)c(O)c1,-2,0,-1,87*
Cc1[nH]nc2c1C(c1cc(Br)c(C)s1)C(C#N)=C(N)O2 (stereo not drawn),33*,0,-2,8
COC(=O)CN1C(=O)S/C(=C/c2ccc(Cl)cc2Cl)C1=O,-15,0,2,9
